Screens: PubChem, National Center for Advancing Translational Sciences (NCATS)
D1 PAM: human D1 dopamine receptor positive modulation; potentiation, % at 10 µM; HEK293 TREx D1 cells, calcium flux, dopamine EC20 potentiation; AID 504651; P21728; 360,000 tested, 0.036% active; in the data active = potentiation above about 30%
Target sequence (P21728 whole entry, looked up): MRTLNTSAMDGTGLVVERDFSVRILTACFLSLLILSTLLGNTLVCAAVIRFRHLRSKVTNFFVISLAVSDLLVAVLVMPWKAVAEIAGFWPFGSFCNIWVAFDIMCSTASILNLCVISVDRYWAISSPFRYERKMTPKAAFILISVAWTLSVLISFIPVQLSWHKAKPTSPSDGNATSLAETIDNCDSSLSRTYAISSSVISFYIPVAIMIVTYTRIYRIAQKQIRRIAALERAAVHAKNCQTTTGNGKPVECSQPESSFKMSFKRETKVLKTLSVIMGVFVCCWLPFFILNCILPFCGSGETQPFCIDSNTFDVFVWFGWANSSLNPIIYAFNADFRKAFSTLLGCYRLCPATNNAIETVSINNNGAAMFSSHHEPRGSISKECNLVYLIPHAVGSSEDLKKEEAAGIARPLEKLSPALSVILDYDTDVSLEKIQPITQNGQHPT
D3 ag: D3 dopamine receptor (human) agonism. P35462. D3R DiscoveRx beta-arrestin cells, luminescence, 90 min. max activation, %. 410,000 tested, 0.58% active. AID 652048; in the data active = max activation above about 30%
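Cells at 1500/well, incubated overnight, then treated with pinned compounds (dopamine as control) for 90 min at 37 degrees C. DiscoveRx reagent added for 30 - 60 minutes at room temperature; luminescence read.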
D3 antag: blocks the human D3 dopamine receptor; D3R cells, DiscoveRx beta-arrestin luminescence, antagonist mode; active compounds read low; 360,000 tested, 2.5% active; max response, negative = inhibition, %; AID 652054; in the data active = max response below about -50%; inconclusive = no clear call, values can overlap the other calls
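Cells expressing the human receptor were seeded at 1500 cells/well, incubated overnight at 37 degrees C in 5% CO2, then exposed to library compounds with dopamine controls for 90 minutes at 37 degrees C before luminescent detection.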
D1 antagonist: blocks dopamine activation of the human D1 receptor; activity change, negative = inhibition, % at 10 µM; 360,000 tested, 3.2% active; HEK293 TREx D1 cells, calcium flux, dopamine EC80; active compounds read low; in the data active = activity change below about -30%
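After overnight tetracycline induction at 30 C, force-coupled D1 HEK293 cells took up a no-wash calcium dye at room temperature. Compounds were added and monitored 180 s, and the response to EC80 dopamine was then recorded.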
D1 agonist: activates the human D1 dopamine receptor; HEK293 T-REx D1 cells, calcium flux, agonist mode; 360,000 tested, 1% active; AID 504660; P21728; activation, % at 2 µM; in the data active = activation above about 30%
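Inducible HEK293 T-REx D1 cells, force-coupled to calcium signalling, were plated at 4000 cells/well with tetracycline and held overnight at 30 C. After no-wash calcium dye loading, compound-evoked calcium rise over 180 s flagged agonists.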
A number is an active result; - = inactive; ? = inconclusive; . = not tested or not shown. In the library only some 6% were active in any assay of this set; here they are far more common.

SMILES	D1 PAM	D3 ag	D3 antag	D1 antagonist	D1 agonist
CCOc1ccccc1C(=O)N(Cc1cc(OC)c(OC)c(OC)c1)c1ccccn1	-	-	.	-	-
COc1ccc(C(C)N2CC34C=CC(O3)C(C(=O)O)C4C2=O)cc1 (centres undefined)	-	-	-	-	-
CN(c1ncnc2onc(-c3cccc(Cl)c3)c12)C1CCCCC1	-	-	.	-	-
COc1ccc(C(=O)Nc2nc3c(s2)CCc2cc(OC)ccc2-3)cc1	-	-	.	-	-
C=CCOC(=O)C1=C(C)NC(=O)NC1/C=C/c1ccccc1 (centres undefined)	-	-	-	-31	-
CC(C)CC(=O)NCC(c1ccc2c(c1)OCO2)N1CCN(c2ccccc2F)CC1 (centres undefined)	-	-	.	-	-
Cc1ccc(N(CC(=O)NCCSCc2ccco2)S(=O)(=O)c2ccc(C)cc2)cc1	-	-	-	-38	-
Cc1[nH]cc(Br)c(=O)c1Oc1ncc(C(F)(F)F)cc1Cl	-	-	-	-35	-
COc1ccc(-n2ncc(C(=O)NCc3ccc4c(c3)OCO4)c2C2CCN(C(=O)OC(C)(C)C)CC2)cc1	-	-	.	-	-
COc1ccc(-c2nc(CSCC(=O)N3CCN(c4cccc(C)c4C)CC3)c(C)o2)cc1OC	-	-	.	-	-
CN(CCc1ccccn1)Cc1ccc(Cl)cc1Cl	.	-	-69.9	.	.
CCc1nnc(NS(=O)(=O)c2ccc(NC(=O)c3cccc(Cl)c3)cc2)s1	-	-	-68	-	-
COCC(=O)Nc1ncc(S(=O)(=O)c2ccc([N+](=O)[O-])cc2)s1	-	-	-	-	-
Cc1ccc(CN2C(=O)C(=O)c3cc(Br)cc(C)c32)cc1	-	-	.	-49	-
Cc1[nH]n(-c2ccccc2)c(=O)c1C1(C(F)(F)F)C(=O)N(c2ccc(F)cc2)C2=C1C(=O)CC(C)(C)C2 (centres undefined)	-	-	-71	-	-
COc1cccc(N=Nc2ccc3cccnc3c2O)c1	-	-	-139	-	-
CCOC(=O)c1cccc(Nc2c3c(nc4ccccc24)CCC3)c1	-	-	.	-	-
O=C(Nc1ncc(S(=O)(=O)c2ccc([N+](=O)[O-])cc2)s1)c1cccc2ccccc12	-	-	-	-	56
Cc1c(Cl)cccc1NC(=O)CSc1nc(=O)[nH]c2c1CCCC2	-	-	.	.	-
CCOC(=O)Cn1cc(/C=C(\C#N)C(=O)N2CCOCC2)c2ccccc21	-	-	-	-	-
O=C(COC(=O)c1cccc(S(=O)(=O)N2CCCCCC2)c1)Nc1ccccc1	-	-	-	-	-
O=C(NC(=S)NCc1ccco1)c1ccccc1	-	-	-	-31	-
O=C(/C=C/c1cccc([N+](=O)[O-])c1)NCCSc1ccccc1	-	-	-	-	-
CCCN1CCN(CCCNC(=O)c2ccc3c(c2)sc2nc(-c4ccc(C)cc4)cn23)CC1	-	-	.	-30	-
CCc1nc(C)c(-c2ccccc2)c(=O)[nH]1	-	-	-94	-	-
SMILES	D1 PAM	D3 ag	D3 antag	D1 antagonist	D1 agonist
CCc1c(-c2ccccc2)nc2ccccc2c1C(=O)NCc1ccc(C)cc1	-	-	.	-	-
CCCCCN(C(=O)COC(=O)c1ccc(C)cc1)c1c(N)n(CCCC)c(=O)[nH]c1=O	-	-	-	-34.6	-
CCOC(=O)c1c(Nc2ccc(O)cc2)nnc(-c2ccccc2)c1-c1ccccc1	-	-	.	-	-
CN1C/C(=C/c2ccccc2[N+](=O)[O-])C(=O)/C(=C\c2ccccc2[N+](=O)[O-])C1	.	-	-90.4	.	.
CCc1nc2c(c(=O)[nH]1)C1(CCCC1)Cc1ccccc1-2	-	-	-	-	-
Cc1ccc(OCCn2c(C)c(/C=N/n3cnnc3)c3ccccc32)cc1	-	-	-	-34	-
COc1ccc(CCNC(=O)c2ccc(CS(=O)(=O)c3ccc(Cl)cc3)o2)cc1OC	-	-	-	-	-
CC(C)Oc1ccc(C(=O)N(Cc2ccc(N(C)C)cc2)Cc2ccco2)cc1	-	-	.	-	-
Cc1ccc(C(=O)N[C@@H](C)CN2C3=NC[C@H](C(C)C)N3C[C@H]2Cc2ccc(O)cc2)cc1Br	-	-	-	-57.0	-
COc1ccc(-c2cc(C)no2)cc1S(=O)(=O)NC(C)C	-	-	.	-	-
COc1c(Cl)cc(Cl)cc1C(=O)Nc1ccc(CN2CCOCC2)cc1	-	-	-	-	-
COC(=O)c1ccc(/C=C(\C#N)C(=O)NC(C)c2ccccc2)cc1 (centres undefined)	-	-	-56	-	-
CCc1ncn(CCc2ccccc2OC)c1C(C)C	.	-	-	.	.
Cc1cc(C)c2c(-n3cccc3)c(C(=O)NCCc3ccc(Cl)cc3)sc2n1	-	-	.	-	-
Cc1nc(NC(=O)C2CC2)sc1C(=O)Nc1ccccc1	-	-	-	-38	-
CCCOc1ccc(C(=O)Nc2cccc(-c3nc4ccccc4[nH]3)c2)cc1	-	-	.	-	-
Cc1nc(Nc2ccc3c(c2)OCO3)c2oc3ccccc3c2n1	-	-	-54	-	-
CCCCC(CC)CNC(=O)c1ncn[nH]1 (centres undefined)	-	-	-	-	-
O=C(NC(c1ccc(Cl)cc1)c1ccccn1)C1CCN(CCOc2ccc(Cl)cc2Cl)CC1 (centres undefined)	.	-	-77	.	.
Cc1cn2c(N)c(C=C3C=C(Cl)C(=O)C(Cl)=C3)c(=O)nc2s1	-	-	-	-	50.9
CCc1nn2c(=O)cc(COC(=O)CNC(=O)c3ccccc3)nc2s1	-	-	.	-	-
COc1ccc(NC(=O)/C(Cl)=C(/Cl)S(=O)(=O)Cc2ccc(C)cc2)cn1	-	-	-77	-	-
Cc1c2ccccc2nc2c(F)c(N(C)C)c(F)c(F)c12	-	-	-	-	62
COc1ccc(C[C@H]2CN3C(=NC[C@@H]3Cc3ccc(O)cc3)N2C[C@H](C)NC(=O)c2ccc(C)c(Br)c2)cc1	-	-	-80.6	-41.6	-
CN1CCC(N(C)C(=O)c2cc(-c3ccccc3Cl)nc3ccccc23)CC1	-	-	-60	-	-
CC(CC(=O)Nc1ccc(Cl)c([N+](=O)[O-])c1)c1ccccc1 (centres undefined)	-	-	-57.4	-	-
Cc1ccccc1C(=O)Nc1cc2c(cc1N1CCCCC1)n(C)c(=O)n2C	-	-	.	-	-
CCOC(=O)c1c(C)[nH]c(C(=O)OCc2ccc(F)cc2)c1C	-	-	-	-	-
COCCCNCCCCOc1ccc(Br)cc1Cl	-	-	-	-	-
